PGC1a acetyl inh = inhibitors of PGC1a acetylation signal, primary screen, cell-based, U2OS, AlphaScreen, inhibitor mode. AlphaScreen anti-acetyl-lysine; with virally co-expressed GCN5 acetyltransferase. inhibition, % at 15.6 µM. hit rate 0.17% among 350,000. AID 651687, 2012;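 active means every replicate shows inhibition of at least 40%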
RAD52 inh = RAD52 DNA annealing inhibitors, primary screen, biochemical, FRET, single point, set 2. DNA repair protein RAD52 homolog (Homo sapiens), P43351. recombinant RAD52 DNA annealing, FRET fluorescence. inhibition, % at 18.7 µM. hit rate 0.46% among 360,000. AID 651710, 2012;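 active means every replicate showing at least 50% inhibition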
RAD54 inh = inhibitors of human RAD54 branch migration, primary screen, biochemical, fluorescence, single point; DNA repair and recombination protein RAD54-like (Homo sapiens), Q92698; hit rate 0.14% among 360,000; inhibition, % at 10.4 µM; RAD54 Holliday junction branch migration, FAM/BHQ fluorescence; AID 602329, 2012;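 active means mean normalized replicate activity at least 40 and at least half of replicates scoring 40 or more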;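 further: inhibitors cause a drop in the FAM fluorescence signal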
ERAP1 HTS inh = human ERAP1 aminopeptidase inhibitors, primary screen, biochemical, single point, plate reader; Endoplasmic reticulum aminopeptidase 1 (Homo sapiens), Q9NZ08; recombinant ERAP1, Leu-AMC fluorescence, 60 min; inhibition, % at 10.7 µM; hit rate 0.15% among 340,000;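 active means mean replicate inhibition of at least 30%, or all replicates individually reaching that 30% level; inactive means mean below 30% and not every replicate reaching it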
Target sequence (Q9NZ08 whole entry, looked up): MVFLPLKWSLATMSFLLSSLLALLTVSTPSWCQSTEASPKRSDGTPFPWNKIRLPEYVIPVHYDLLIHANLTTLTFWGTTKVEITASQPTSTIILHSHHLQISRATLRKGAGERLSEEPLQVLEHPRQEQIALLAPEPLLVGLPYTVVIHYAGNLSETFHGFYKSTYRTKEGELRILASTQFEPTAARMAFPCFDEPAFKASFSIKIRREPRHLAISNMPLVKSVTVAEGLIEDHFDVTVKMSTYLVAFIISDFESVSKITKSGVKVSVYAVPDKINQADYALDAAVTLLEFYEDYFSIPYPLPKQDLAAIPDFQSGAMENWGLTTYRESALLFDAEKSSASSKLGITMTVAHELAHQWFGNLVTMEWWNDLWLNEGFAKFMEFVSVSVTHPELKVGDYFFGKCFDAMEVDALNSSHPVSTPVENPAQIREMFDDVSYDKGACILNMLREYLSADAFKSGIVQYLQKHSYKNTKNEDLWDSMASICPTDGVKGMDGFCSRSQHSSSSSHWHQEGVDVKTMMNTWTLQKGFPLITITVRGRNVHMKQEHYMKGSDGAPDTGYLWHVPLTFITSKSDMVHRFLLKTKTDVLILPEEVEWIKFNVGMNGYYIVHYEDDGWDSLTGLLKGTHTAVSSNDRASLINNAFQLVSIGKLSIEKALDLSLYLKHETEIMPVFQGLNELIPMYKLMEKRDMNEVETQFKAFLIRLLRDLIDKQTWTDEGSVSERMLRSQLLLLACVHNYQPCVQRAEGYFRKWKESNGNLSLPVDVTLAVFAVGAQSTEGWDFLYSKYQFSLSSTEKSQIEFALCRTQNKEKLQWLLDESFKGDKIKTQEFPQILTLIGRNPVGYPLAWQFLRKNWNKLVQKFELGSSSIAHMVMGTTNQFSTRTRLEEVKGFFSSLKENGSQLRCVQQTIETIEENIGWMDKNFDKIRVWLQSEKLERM
AF4-AF9 inh = inhibitors of AF4 peptide binding to AF9, primary screen, biochemical, AlphaScreen, biotin-AF4 peptide, FLAG-AF9, single point | Protein AF-9 (Homo sapiens), P42568 | inhibition, % at 10 µM | hit rate 0.47% among 350,000 | AID 651704, 2012;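 active means every replicate reaching a set inhibition limit, whatever the replicate mean, cut at about 25% in these data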
GSIS activator = GLuc luminescence reporter in INS-1E cells, primary screen for activators of glucose-dependent secretion of insulin | INS-1E GLuc reporter insulin secretion, 2-3 h | activation, % at 16.6 µM | hit rate 0.61% among 370,000;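 active means lowest replicate activation of at least 40%, so every replicate reaches that level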
Of the large screens only hits and unclear results are named; the others gave an inactive call; ! = not active in a repeat. Compounds with a hit are over-represented: about 1.4% of the library has one in this group of screens.

CCn1c2ccccc2c2cc(CN3CCN(S(C)(=O)=O)CC3)ccc21	none (no result: RAD52 inh, ERAP1 HTS inh, AF4-AF9 inh)
CC(=O)N1CC(c2ccccc2)C(c2ccc(Cl)cc2)=N1 (stereo not drawn)	none
COc1ccccc1C#Cc1ccc([C@@H]2[C@@H](CO)N3CCCCN(C(=O)C4CCCC4)C[C@H]23)cc1	RAD52 inh 62 (no result: GSIS activator)
CCCC(=O)Nc1ccc2c(c1)C(=O)N(C)[C@H]1CC[C@@H](CC(=O)NCc3ccccc3F)O[C@@H]1CO2	none (no result: RAD52 inh, ERAP1 HTS inh, AF4-AF9 inh)
CO[C@@H]1CN(C)C(=O)c2cc(NC(=O)C3CCOCC3)ccc2OC[C@H](C)N(C(C)=O)C[C@@H]1C	none (no result: RAD52 inh, RAD54 inh, ERAP1 HTS inh, AF4-AF9 inh)
COc1ccc(-c2cnc3c(c2)C(=O)N([C@@H](C)CO)C[C@@H](C)[C@H](CN(C)C(=O)C2CC2)O3)cc1	none (no result: PGC1a acetyl inh, RAD52 inh, RAD54 inh, ERAP1 HTS inh, AF4-AF9 inh)
NC(=O)c1ncn([C@@H]2O[C@H](C(=O)N[C@H](Cc3ccccc3)C(=O)O)[C@@H](O)[C@H]2O)n1	GSIS activator 44 (no result: PGC1a acetyl inh, RAD54 inh, AF4-AF9 inh)
COc1cccc(-c2ccc(C3[C@H]4CNC[C@@H]3N4C(=O)Nc3ccccc3Cl)cc2)c1 (stereo partly drawn)	RAD52 inh 50.8! (no result: RAD54 inh)
C[C@H](CO)N1C[C@H](C)[C@H](CN(C)Cc2ccc(Oc3ccccc3)cc2)Oc2ccc(NC(=O)C3CCCCC3)cc2C1=O	none (no result: RAD52 inh, RAD54 inh, ERAP1 HTS inh, AF4-AF9 inh)
CCNC(=O)[C@@H]1[C@@H](CO)[C@@H]2Cn3c(ccc(-c4ccccc4)c3=O)[C@H]1N2C(=O)CC1CC1	none (no result: RAD54 inh)
COc1ccccc1CNC(=O)CCNS(=O)(=O)c1ccc2[nH]c(=O)oc2c1	GSIS activator 53
CCN(CC)c1ccc(CNc2ccc(Br)cn2)cc1	none (no result: RAD52 inh, ERAP1 HTS inh, AF4-AF9 inh, GSIS activator)
CO[C@@H]1CN(C)C(=O)c2cc(NS(=O)(=O)c3ccc(-c4ccccc4)cc3)ccc2OC[C@H](C)NC[C@@H]1C	none
O=C(Nc1cccc(Cl)c1)N1[C@@H]2CNC[C@H]1C2c1ccc(-c2ccccc2)cc1 (stereo partly drawn)	RAD52 inh 53 (no result: PGC1a acetyl inh, RAD54 inh)
Cc1cc(Br)cn2c(Cc3cccc(F)c3)c(-c3ccco3)nc12	GSIS activator 66 (no result: PGC1a acetyl inh, RAD54 inh)
CCCNC(=O)N1CC2(C1)[C@H](c1ccccc1)[C@@H](CO)N2Cc1ccccn1	none (no result: RAD54 inh)
COc1cccc(NC(=O)N2[C@@H]3CNC[C@H]2C3c2ccc(-c3cccc(OC)c3)cc2)c1 (stereo partly drawn)	RAD52 inh 66.5! (no result: RAD54 inh)
O=C(C[C@@H]1CC[C@H](NC(=O)c2ccccc2)[C@@H](CO)O1)NCc1ccncn1	none
C[C@@H]1CN([C@H](C)CO)S(=O)(=O)c2ccc(-c3ccncc3)cc2O[C@H]1CN(C)C(=O)c1ccc2c(c1)OCO2	none
CO[C@H]1CN(C)C(=O)c2cc(NC(C)=O)ccc2OC[C@@H](C)N(C(=O)c2cnccn2)C[C@H]1C	none (no result: ERAP1 HTS inh)
COc1ccc2c3c([nH]c2c1)[C@@H](CO)N(C(=O)Cc1ccccn1)CC31CCN(Cc2ccccn2)CC1	none (no result: RAD54 inh)
CSc1ccccc1C(=O)NCCCn1ccnc1	none
CC(C)C#Cc1ccc([C@H]2[C@@H](CO)N3C(=O)CN(C(=O)NC4CCCCC4)C[C@@H]23)cc1	RAD52 inh 58 (no result: PGC1a acetyl inh, RAD54 inh)
CCN(CC)Cc1c(O)ccc2c([N+](=O)[O-])c(C)n(-c3ccc(OC)cc3)c12	PGC1a acetyl inh 46 (no result: RAD52 inh, ERAP1 HTS inh, AF4-AF9 inh, GSIS activator)
COc1ccc2c3c([nH]c2c1)[C@@H](CO)N(Cc1cc(F)ccc1F)CC31CCN(C(C)=O)CC1	none (no result: RAD52 inh, RAD54 inh, ERAP1 HTS inh)
CC(=O)Nc1cccc2c1O[C@H](CN(C)C(C)=O)[C@H](C)CN(C)C2=O	none (no result: PGC1a acetyl inh, RAD52 inh, RAD54 inh, ERAP1 HTS inh, AF4-AF9 inh)
Cc1ccccc1S(=O)(=O)N1CCCCN2[C@@H](CO)[C@H](c3ccc(-c4ccccc4)cc3)[C@@H]2C1	RAD52 inh 71 (no result: GSIS activator)
COc1ccccc1NC(=O)c1cc[n+](C)cc1	ERAP1 HTS inh 103
COc1cccc(-c2nc(NCc3ccco3)c3ccccc3n2)c1O	GSIS activator 75.6 (no result: RAD52 inh, ERAP1 HTS inh, AF4-AF9 inh)
Cn1nc(C(C)(C)C)cc1C(=O)NNC(=O)c1cccc(Cl)c1	AF4-AF9 inh 40
CC(=O)N(C(C)=O)N1C(=O)C2C3c4ccccc4C(c4ccccc43)C2C1=O (stereo not drawn)	none (no result: RAD54 inh)
C/C(=N\NC(=S)Nc1cccc(C)c1)c1ccco1	AF4-AF9 inh 36 (no result: RAD54 inh)
CC(=O)N1c2ccc(S(=O)(=O)N3CCCC(C(=O)NCc4ccccc4Cl)C3)cc2CC1C (stereo not drawn)	none
O=C(Nc1ccc(F)cc1)N1CCCCN2[C@@H](CO)[C@@H](c3ccc(C#Cc4ccccc4)cc3)[C@@H]2C1	GSIS activator 44
Cc1ccc(S(=O)(=O)N(C)C[C@@H]2Oc3ccc(NS(=O)(=O)c4cn(C)cn4)cc3CC(=O)N([C@@H](C)CO)C[C@H]2C)cc1	none (no result: RAD52 inh, RAD54 inh, ERAP1 HTS inh, AF4-AF9 inh)
COCCCn1c(C(=O)N2CCOCC2)cc2c(=O)n3ccccc3nc21	ERAP1 HTS inh 54
CCOc1ccccc1-n1nnnc1SCC(=O)NC(=O)Cc1ccccc1	ERAP1 HTS inh 33
O=C(C[n+]1ccc(/C=C/c2ccccc2)cc1)c1ccc2c(c1)OCCO2	RAD52 inh 76
CC(C)NC(=O)Nc1ccc2c(c1)C(=O)N([C@@H](C)CO)C[C@@H](C)[C@@H](CN(C)C(=O)c1ccncc1)OCCCC[C@H](C)O2	none
Cc1cccc(C)c1NC(=O)NC1CCc2ccccc21 (stereo not drawn)	GSIS activator 119.3
Cc1noc(C)c1S(=O)(=O)N(C)C[C@H]1OCCCC[C@H](C)Oc2ccc(NS(=O)(=O)c3cccs3)cc2C(=O)N([C@H](C)CO)C[C@H]1C	none
C[C@@H]1CCCn2nncc2COCCNC1=O	none (no result: PGC1a acetyl inh, RAD52 inh, RAD54 inh, ERAP1 HTS inh, AF4-AF9 inh)
COc1ccc(C(=O)N/N=C/c2c(CO)cnc(C)c2O)cc1	ERAP1 HTS inh 33 (no result: PGC1a acetyl inh, RAD54 inh)
COc1cc(C(=O)NC2CCN(C)CC2)ccc1Nc1ncc2c(n1)N(C1CCCC1)CCC(=O)N2C(C)C	none (no result: PGC1a acetyl inh, RAD52 inh, ERAP1 HTS inh, AF4-AF9 inh, GSIS activator)
COc1cccc2cc(C(=O)N3CC(C)OC(C)C3)c(=O)oc12 (stereo not drawn)	none (no result: PGC1a acetyl inh)
Cc1ccc(C)c(OCC(=O)Nc2nonc2NC(=O)COc2cc(C)ccc2C)c1	GSIS activator 129 (no result: RAD52 inh, ERAP1 HTS inh, AF4-AF9 inh)
Cc1ccc(-c2cnc3c(c2)C(=O)N([C@@H](C)CO)C[C@@H](C)[C@H](CN(C)C)O3)cc1	PGC1a acetyl inh 109.0
C[C@H]1CCCCO[C@H](CN(C)CC2CC2)[C@@H](C)CN([C@@H](C)CO)C(=O)c2cc(NC(=O)Nc3ccc4c(c3)OCO4)ccc2O1	AF4-AF9 inh 34.6

Screening data deposited in PubChem by Broad Institute.
